N370S GC: qHTS Assay for Inhibitors and Activators of N370S glucocerebrosidase as a Potential Chaperone Treatment of Gaucher Disease. Potency, µM (titrated, usually from 59.4 µM), most hits filed as inhibitors. N370S GC spleen homogenate, 4MU-glucoside fluorescence. 330,000 compounds, 0.092% hits
AT treatment: qHTS Assay for Identifying a Potential Treatment of Ataxia-Telangiectasia; Potency, µM (highest dose often 57.5 µM), actives largely listed as activators; AID 485349, 2010; F2112 A-T fibroblasts, KAP-1 phosphorylation AlphaLISA; neocarzinostatin DNA damage 30 min before lysis; 320,000 compounds, 0.19% hits; also: nearly all actives have a fitted effect of over 45% in size
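hTERT-immortalized A-T patient fibroblasts (F2112), 500 cells/well in OPTI-MEM, 1% FBS, got compounds for 60 min, then NCS for 30 min at 37C. Lysates were then assayed for phospho-KAP-1 by AlphaLISA (anti-pKAP1 donor, anti-KAP1 acceptor beads), 6 hr at 25C.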
Eya2 phos inh: qHTS Assay for Inhibitors of the Phosphatase Activity of Eya2 | Protein phosphatase EYA2 (Homo sapiens), O00167 | recombinant Eya2, OMFP fluorescence dephosphorylation (OMFP is methylfluorescein phosphate) | Potency, µM (titrated, usually from 76.9 µM), usual class: inhibitors | 330,000 compounds, 0.006% hits | AID 488837, 2010
Target sequence (O00167 whole entry, looked up): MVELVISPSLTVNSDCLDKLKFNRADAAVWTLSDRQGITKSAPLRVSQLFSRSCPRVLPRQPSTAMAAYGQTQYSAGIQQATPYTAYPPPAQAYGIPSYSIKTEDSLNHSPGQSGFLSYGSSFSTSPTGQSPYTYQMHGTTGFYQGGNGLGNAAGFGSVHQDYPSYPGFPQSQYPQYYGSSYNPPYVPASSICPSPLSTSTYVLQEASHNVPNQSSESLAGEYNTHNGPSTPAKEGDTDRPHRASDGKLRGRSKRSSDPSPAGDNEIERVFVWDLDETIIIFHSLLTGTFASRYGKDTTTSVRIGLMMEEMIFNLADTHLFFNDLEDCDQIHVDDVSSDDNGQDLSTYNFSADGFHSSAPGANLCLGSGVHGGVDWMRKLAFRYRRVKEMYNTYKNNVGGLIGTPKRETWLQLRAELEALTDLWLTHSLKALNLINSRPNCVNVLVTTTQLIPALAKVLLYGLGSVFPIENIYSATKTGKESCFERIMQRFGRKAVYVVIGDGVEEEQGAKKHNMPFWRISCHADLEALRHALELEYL
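Eya2 (0.2 uM) preincubated 10 min at ambient with compound, then OMFP substrate added at 50 uM; 10 min reaction in 50 mM HEPES pH 7.5, 50 mM NaCl, 5 uM MgCl2, 0.05% BSA, 1 mM DTT. Fluorescence read at Ex 485/Em 525 nm.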
Mito fusion yeast: qHTS Assay for Small Molecule Inhibitors of Mitochondrial Division or Activators of Mitochondrial Fusion. S. cerevisiae fusion-defective mutant growth rescue, CellTiterGlo 48 h. Potency, µM (titrated, usually from 46.1 µM), actives largely listed as activators. 320,000 compounds, 0.23% hits; also: nearly all actives have a fitted effect of over 45% in size
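S. cerevisiae fusion-defective temperature-sensitive mutants (e.g. fzo1-1, mgm1-5) grown 48 h at 37C in YPEG (ethanol/glycerol non-fermentable) medium with 23 nl compound per well; growth rescue read as CellTiterGlo luminescence.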
A number is an active result; i = inactive; ? = inconclusive; nt = not tested or not shown; ! = a repeat was not active; [ ] = remark or other dose. Sampled rows, rich in hits. Any-hit rate of the full collection: about 0.47%. Calls follow the shape of the dose curve; as a rule, active = well fitted curve in the direction sought with a large enough effect; inconclusive = small, poorly fitted or top-dose-only effect, or another doubt; inactive = no such curve, though single readings can be large; an effect the other way counts as inactive or inconclusive.

SMILES	N370S GC	AT treatment	Eya2 phos inh	Mito fusion yeast
O=C(COC(=O)COc1cccc(Br)c1)Nc1ccc(F)cc1F	nt	i	i	i
Cc1cc(Sc2nnc(/N=C/N(C)C)s2)c2ccccc2n1	i	i	i	i
C(=N\Nc1ccccn1)/c1c[nH]c2ccccc12	i	5µM	i	i
c1ccc(-c2ccc(N3CCCC4(CCNCC4)C3)cc2)cc1	16µM	nt	nt	nt
COc1ccc(-c2ccnc3nc(N4CCN(c5ccccc5)CC4)nn23)cc1	i	i	i	13µM
COc1ccc(CN2CCN(c3ncnc4scc(-c5ccc(F)cc5)c34)CC2)cc1	i	14µM	i	i
c1ccc2sc(Nc3nc4cc5c(cc4s3)OCO5)nc2c1	i	i	i	14µM
COCc1nc2sc3c(c2c(=O)[nH]1)CCCC3	i	i	i	22µM
COCCOC(=O)c1c(C)oc2ccc(OC(=O)c3ccco3)cc12	i	i	i	?
O=C(OCCNc1nc(-c2ccccc2)nc2ccccc12)c1ccncc1	?	i	i	i
Cc1cc(Sc2nnc(N)s2)c2ccccc2n1	i	40µM	i	i
c1ccc(-n2c3ccccc3c3ccccc32)cc1	i	25µM	i	i
CSc1ncccc1C(=O)Nc1nc2ccc(Oc3ccccc3)cc2s1	i	i	i	13µM
CCOC(=O)Cn1nc(C)c(NC(=O)COc2ccccc2[N+](=O)[O-])c1C	i	i	i	i
O=C(NCC1CCCO1)C(c1cccs1)N(Cc1cccs1)C(=O)Cn1nnc(-c2cccs2)n1 (stereo unspecified)	?	i	i	i
Fc1ccc2nc(Nc3nc4cc5c(cc4s3)OCO5)sc2c1	i	i	i	i
Cc1nc(NC(=O)C2CC2)sc1C(=O)Nc1ccccc1	i	i	i	i
N#Cc1ncc(-c2ccc3c(c2)OCCOCCOCCOCCOCCO3)nc1C#N	i	i	i	20µM
CC1CCC2C(=O)N3C(CCC(C)C3c3ccccc3Br)C(=O)N2C1c1ccc(C#CCN(C)C)cc1 (stereo unspecified)	i[12.8 µM]	nt	nt	nt
COC(=O)C1=CN(C(C)C)C=C(C(=O)OC)C1c1cccc(OC)c1	i	i	i	i
CCN(CC)c1ccc2cc(S(=O)(=O)c3ccc(Cl)cc3)c(=O)oc2c1	i	25µM	i	i
CC(=O)c1c(C)[nH]c(C(=O)OCc2ccc(Br)cc2)c1C	i	i	i	i

From PubChem
